Screen size: about 1,400 compounds; about 45 (3%) were called active.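 How the source made its calls: active means half-maximal dose of signal decrease from fit no higher than ten times the top valid tested dose; inconclusive means fit invalid, or curve flat with 30 to 70% inhibition; inactive means the rest.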 The list is a sample of the results. Results with a measured potency or affinity are listed apart.
target: Lysine-specific demethylase 4A (Homo sapiens) (UniProt O75164); experiment: JMJD2A histone demethylase inhibitors, dose response, selectivity assay for GASC-1 inhibitor project, biochemical, DELFIA europium, cherry-picked samples (AID 488840); settings: GST-JMJD2A(1-420) H3K9me3 demethylation; series mostly up to 6 µM;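 further: europium signal reports the dimethyl H3K9 product detected by antibody so inhibitors lower it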
Sequence (O75164 whole entry, looked up): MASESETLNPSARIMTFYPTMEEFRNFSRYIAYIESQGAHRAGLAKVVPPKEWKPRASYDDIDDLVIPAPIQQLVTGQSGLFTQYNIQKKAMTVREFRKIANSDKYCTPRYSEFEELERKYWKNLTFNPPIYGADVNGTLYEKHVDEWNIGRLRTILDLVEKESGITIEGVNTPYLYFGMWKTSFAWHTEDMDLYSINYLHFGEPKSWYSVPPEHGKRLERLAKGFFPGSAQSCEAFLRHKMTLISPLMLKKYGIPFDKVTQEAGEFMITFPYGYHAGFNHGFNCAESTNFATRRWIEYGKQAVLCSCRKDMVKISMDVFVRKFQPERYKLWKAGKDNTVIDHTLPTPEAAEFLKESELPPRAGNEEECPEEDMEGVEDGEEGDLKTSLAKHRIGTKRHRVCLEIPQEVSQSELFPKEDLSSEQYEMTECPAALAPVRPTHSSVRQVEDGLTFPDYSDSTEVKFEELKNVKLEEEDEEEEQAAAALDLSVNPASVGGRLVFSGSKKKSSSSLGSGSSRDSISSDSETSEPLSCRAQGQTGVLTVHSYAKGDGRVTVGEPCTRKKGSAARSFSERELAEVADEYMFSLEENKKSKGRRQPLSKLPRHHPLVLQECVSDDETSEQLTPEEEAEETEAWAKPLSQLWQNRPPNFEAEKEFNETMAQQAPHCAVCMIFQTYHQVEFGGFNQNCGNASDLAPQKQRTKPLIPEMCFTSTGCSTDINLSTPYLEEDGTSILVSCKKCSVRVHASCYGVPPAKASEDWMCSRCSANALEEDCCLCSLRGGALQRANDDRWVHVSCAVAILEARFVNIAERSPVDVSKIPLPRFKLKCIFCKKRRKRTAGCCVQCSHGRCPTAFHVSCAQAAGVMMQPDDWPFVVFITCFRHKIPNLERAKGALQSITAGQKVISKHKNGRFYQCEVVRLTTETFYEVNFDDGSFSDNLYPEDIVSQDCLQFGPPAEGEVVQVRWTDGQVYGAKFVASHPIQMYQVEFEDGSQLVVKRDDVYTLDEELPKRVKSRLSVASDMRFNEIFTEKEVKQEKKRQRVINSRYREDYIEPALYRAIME

outcome, inactive:
COc1cc2c(cc1OC)C(COc1ccc(F)cc1)NCC2 (centres undefined)
CC(C)CN(C(=O)c1ccc(N2CCCC2=O)cc1)c1c(N)n(Cc2ccccc2)c(=O)[nH]c1=O
OC(COc1ccc2ccccc2c1Br)Cn1cnc(-c2ccccc2)c1 (centres undefined)
COc1ccc2cc3cc(C(=O)N4CCN(C5CCCCC5)CC4)oc3nc2c1
C[C@@H]1CN([C@H](C)CO)C(=O)c2cccc(NS(=O)(=O)c3ccccc3)c2O[C@H]1CN(C)C
COC(=O)c1cc(C#N)c(OC)nc1C
CSc1ccc(-c2nc(CSCC(=O)N3CCOCC3)c(C)o2)cc1
Cc1ccc(/C=N\NC(=O)c2cc([N+](=O)[O-])cc([N+](=O)[O-])c2)o1
O=C(N/N=C/c1cc([N+](=O)[O-])cc([N+](=O)[O-])c1O)/C(=C\c1cccs1)NC(=O)c1ccccc1
COc1cc(C#N)c(N=C(SCC#N)N2CCOCC2)cc1OC
Cc1ccc(NC(=O)C(=O)NCCN2CCN(C(=O)C(c3ccccc3)c3ccccc3)CC2)cc1
COc1ccc(CCN2C(=O)CC(NNC(=O)c3ccccc3Br)C2=O)cc1 (centres undefined)
CNC(=O)/C(C#N)=C/c1c(N(Cc2ccccc2)Cc2ccccc2)nc2ccccn2c1=O
O=C(CSc1nnc(CNC(=O)c2ccccc2F)o1)NCCc1ccccc1
COc1ccc(NC(=O)C2OC3OC(C)(C)OC3C3OC(C)(C)OC23)cc1 (centres undefined)
C=CCOc1ccc(C(=O)NC2CCCCC2)cc1
Cc1cc(=O)[nH]c(CN2CCOCC2)n1
COc1ccc(N2CCN(C(=O)c3nn(C)c4c3CS(=O)(=O)c3ccccc3-4)CC2)cc1
O=c1cc(NC2CCCCCC2)[nH]c(=O)[nH]1
CCCc1nn2c(=O)cc(CSCC(=O)Nc3ccccc3)nc2s1
Cc1nnsc1C(=O)NNS(=O)(=O)c1ccccc1
CCC(=O)N1CCc2cc(S(=O)(=O)CCC(=O)Nc3cccc(F)c3)ccc21
C#CCOCCOCCOCCNc1nc(N2CCOCC2)nc(N2CCN(C(=O)[C@H](Cc3cc4ccccc4[nH]3)n3cc([C@@H](N)CC(C)C)nn3)CC2)n1
COc1ccc(NC(=S)N2CCC(C(=O)N3CCCCCC3)CC2)cc1
CC(=O)Nc1ccc(NC(=O)C2CCN(C(=O)c3cccs3)CC2)cc1
CCC(CC)NC(=O)CSc1nnc(-c2ccc(OC)cc2)n1C(C)C
Cc1ccc(CNC(=O)CCC2CCCN(Cc3ccc4cccc(F)c4n3)C2)o1 (centres undefined)
COc1ccc(/C=N/Nc2cc(=O)n(C)c(=O)n2C)cc1OC
CC1=NN(C(=O)Cc2ccccc2)C(O)(c2cccnc2)C1 (centres undefined)
C#CCOCCOCCOCCNc1nc(N2CCN(C(=O)[C@H](CCCCN)n3cc(CN)nn3)CC2)nc(N2CCN(C(=O)[C@H](CCC(=O)O)n3cc([C@@H](N)CCSC)nn3)CC2)n1
CCN(CC)C(=O)[C@H]1CC(CC(=O)NC/C=C(\C)CCC=C(C)C)C(=O)N2CCc3c([nH]c4ccccc34)[C@]12C (some centres undefined)
Cc1ccc(/C(N)=N/OC(=O)CCC2CCCCC2)cc1
O=c1cc(N2CCc3ccccc32)[nH]c(=O)n1-c1ccccc1
CCc1ncc(C)[nH]1
Cc1noc(C)c1COc1ccc(C(=O)NCC2CCCO2)cc1 (centres undefined)
O=c1cc(-c2ccc(O)c(O)c2)oc2c(C3O[C@H](CO)[C@@H](O)[C@H](O)[C@H]3O)c(O)cc(O)c12 (some centres undefined)
CCC(C)NC(=S)N1CCN(C)CC1 (centres undefined)
COc1cccc(NC(=O)N2CCN(c3cccc(C)c3)C(C)C2)c1 (centres undefined)
COC(=O)[C@]1(Cc2ccccc2)N[C@H](CN(C)C(=O)Nc2ccccc2)[C@@H]2C(=O)N(C)C(=O)[C@@H]21
O=C(NCc1nnc(SCC(=O)N2CCCC2)o1)c1ccccc1F
CCC(=O)Nc1ccccc1Nc1cc(C#N)c(C#N)cc1[N+](=O)[O-]
O=[N+]([O-])c1ccccc1N/N=C\c1ccccc1Cl
Cc1ccc(Nc2nnc(SCC(=O)N(C)C3CCS(=O)(=O)C3)s2)cc1 (centres undefined)
CCO[C@@H]1OC(C(=O)NC2CC2)=C[C@H](c2c[nH]c3ccccc23)[C@H]1CCCO
O=C(NCCCn1ccnc1)c1cc2c(ccc3ccccc32)o1
Cc1occc1-c1nnc(SCC(=O)c2cc3ccccc3oc2=O)o1
COc1ccccc1NC(=O)c1cccs1
COc1ccccc1NC(=O)COC(=O)/C=C/c1cccs1
Cc1ccc(C(=O)NCCCCNC(=O)c2ccc(C)o2)o1
COC(=O)C1=C(C)OC(N)=C(C#N)C1c1cc2cccc(C)c2nc1Cl (centres undefined)
CC(C)=CC(=O)O[C@@H]1Cc2c(ccc3ccc(=O)oc23)OC1(C)C
c1ccc2c(c1)ccc1nnc(-c3ccc4c(c3)OCO4)n12
CS(=O)(=O)N(CC(=O)N1CCCCCC1)c1ccccc1
C[C@H](CO)N1C[C@H](C)[C@@H](CN(C)Cc2ccncc2)Oc2c(NC(=O)Cc3ccccc3)cccc2C1=O
O=C(Nc1cccnc1)c1ccc2c(c1)C(=O)N(Cc1cccnc1)C2=O
CCOC(=O)CSc1nc2sc(C)c(C)c2c(=O)[nH]1
c1ccc(-c2nc(-c3ccco3)cs2)nc1
Cn1c(=O)c(-c2ccccc2)nn2c3ccccc3nc12
Cc1ccc(Nc2c(-c3ccccn3)nc3cc(C)ccn23)cc1
Clc1ccccc1Cn1nnc2c(NCCN3CCOCC3)ncnc21
Cc1ccc(NC(=O)c2cccc3c2C(=O)N(C2CCCCC2)C3)c(C)c1
Cc1ccc(S(=O)(=O)Nc2ccc3c(c2)C(=O)N([C@H](C)CO)C[C@H](C)[C@@H](CN(C)Cc2ccc(-c4ccccc4)cc2)O3)cc1
Cc1nn(C)c(N)c1C(O)(c1nccn1C)C(F)(F)F (centres undefined)
O=C(NCC(c1ccco1)N1CCCCC1)c1ccc(OCc2ccccc2)cc1 (centres undefined)
CCOC(=O)Cc1csc(NC(=O)COc2cccc(C)c2)n1
Cc1ccccc1-n1nc(C)c2cc(C(=O)N3CCN(S(=O)(=O)c4ccc(F)cc4)CC3)sc21
Cc1cccc(-c2noc(CCC(=O)NC3CCCC3)n2)c1
COc1ccc(CN2CCCCC2C)c(C)c1C (centres undefined)
CC(C)CCN(C(=O)C1=COCCO1)c1c(N)n(Cc2ccccc2)c(=O)[nH]c1=O
Cn1c(=O)[nH]c(=O)c2c1nc(NCCCO)n2Cc1ccc(F)cc1
COC(=O)COc1ccc(Oc2cc(C)nc(SC)n2)nn1
Cc1ccc2c(c1)N(CC(=O)NCC1CCCO1)C(=O)C(C(C)C)O2 (centres undefined)
C=CCn1c(N)c(-c2nc3ccccc3n2C)sc1=S
COc1ccc(C(=O)N2CCCC(c3nc(-c4ccc(OC)c(OC)c4)no3)C2)c(OC)c1 (centres undefined)
O=C(NCCCN1CCOCC1)c1cccc(S(=O)(=O)N2CCc3ccccc3C2)c1
O=C(Nc1cc(S(=O)(=O)N2CCOCC2)ccc1N1CCCC1)c1ccc(F)cc1
O=C(COC(=O)c1cccc(S(=O)(=O)NCc2ccccc2)c1)Nc1ccccc1OC(F)F
c1coc(CSCc2cn3cccnc3n2)c1
COC(=O)[C@]1(C)N[C@H](CN(C)C(=O)Nc2ccc(F)cc2)[C@@H]2C(=O)N(C)C(=O)[C@@H]21
Cc1cccc(NC(=O)C2CCCN(S(=O)(=O)c3c(C)nn(C)c3C)C2)n1 (centres undefined)
CN(C(=O)c1ccc(Cl)c([N+](=O)[O-])c1)C1(C)CCS(=O)(=O)C1 (centres undefined)
O=C1NC(=S)N/C1=C/c1cc2c(cc1[N+](=O)[O-])OCO2
N#CC1(NC(=O)Cn2ncc(Cl)c(Cl)c2=O)CCCCC1
CCOC(=O)C1=C(C)N(C)C(C)=C(C(=O)OCC)C1c1cccnc1
COc1cccc(CNC(=O)c2cc3c(cc2Cl)N2CCCCCC2=NS3(=O)=O)c1
C#CCOCCOCCOCCNc1nc(N2CCN(C(=O)CCCCCCCCCCNC(=O)[C@H]([C@@H](C)CC)n3cc(CCCCN=C(N)N)nn3)CC2)nc(N2CCN(C(=O)CCCCCCCCCCNC(=O)[C@H](CCCCN)n3cc(C)nn3)CC2)n1
C#CCOCCOCCOCCNc1nc(N2CCN(C(=O)CCCCCCCCCCNC(=O)[C@H](CCCCN)n3cc(CCO)nn3)CC2)nc(N2CCN(C(=O)CCCCCCCCCCNC(=O)[C@H](CCCCN)n3cc(C[C@@H](C)CC)nn3)CC2)n1
O=C1C=C(NCc2ccc3c(c2)OCO3)CC(c2ccccc2)C1 (centres undefined)
Cc1cc(C(F)(F)F)nn1C(=O)c1cccnc1Cl
O=C(NCCCNCCCNC(=O)c1ccc(/C=N/O)nc1)c1ccc(/C=N/O)nc1
COC(=O)CSC1=C(C#N)C(c2ccsc2)CC(=O)N1 (centres undefined)
COc1ccc(N2C(=O)CSC23CCCCC3)cc1
Cc1cccnc1Nc1nc(-c2ccc(O)cc2)cs1
COc1ccc(/C=C(/C(=O)NCc2ccccc2)c2ccccc2)cc1
Cc1cccc(NC(=S)N2CCN(Cc3ccc4c(c3)OCO4)CC2)c1C
CC1(C)[N+]([O-])=C2C(=[N+]([O-])C1(C)C)c1ccccc1/C2=N\O
O=C1NCCN1CCNS(=O)(=O)c1ccccc1[N+](=O)[O-]
Cc1ccc(NC(=O)COC(=O)c2ccco2)cc1S(=O)(=O)N1CCOCC1
Cc1ccc(/C=N/NC(=O)c2ccc(C(=O)N/N=C/c3ccc(C)s3)o2)s1

— PubChem BioAssay AID488840 (Broad Institute, 2010)
